Experimental data published in PubChem BioAssay AID800 (PCMD, 2007).
The whole screen tested about 220,000 compounds, of which about 650 (0.3%) were called active. No stated cut-off is given here; in the data, active means inhibition above about 40%; inactive means the rest. Many of the other results were omitted from the sample, so actives are more common in it than they were.

Each compound was assayed against Coagulation factor XII (Homo sapiens) (UniProt P00748) (assay: coagulation factor XIIa activity inhibition – biochemical, 1536-well, primary screen (AID 800;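 further: 0% = enzyme with no compound and 100% = blank without enzyme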)). Conditions: purified FXIIa, Boc-QGR-AMC fluorogenic substrate, 2 h; at 5 µM; stronger effect = higher value.
Chain of Coagulation factor XII (Homo sapiens) (P00748 20-372 limits assumed): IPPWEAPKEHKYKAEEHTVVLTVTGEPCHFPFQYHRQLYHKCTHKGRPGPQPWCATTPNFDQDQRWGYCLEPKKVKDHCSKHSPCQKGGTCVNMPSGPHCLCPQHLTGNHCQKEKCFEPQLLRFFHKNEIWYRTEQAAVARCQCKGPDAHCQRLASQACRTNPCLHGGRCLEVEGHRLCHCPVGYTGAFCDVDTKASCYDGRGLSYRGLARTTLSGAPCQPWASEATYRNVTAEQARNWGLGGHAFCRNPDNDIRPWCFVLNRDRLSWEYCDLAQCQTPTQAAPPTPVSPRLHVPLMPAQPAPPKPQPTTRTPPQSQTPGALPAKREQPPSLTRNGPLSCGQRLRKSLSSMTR
Chain of Coagulation factor XII (Homo sapiens) (P00748 373-615 limits assumed): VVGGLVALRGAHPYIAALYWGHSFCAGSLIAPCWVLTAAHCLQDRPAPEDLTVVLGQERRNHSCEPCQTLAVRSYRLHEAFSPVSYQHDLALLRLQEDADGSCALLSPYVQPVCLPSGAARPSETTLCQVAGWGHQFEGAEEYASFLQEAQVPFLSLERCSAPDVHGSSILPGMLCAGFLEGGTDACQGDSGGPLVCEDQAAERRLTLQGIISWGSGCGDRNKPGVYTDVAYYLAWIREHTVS
With `CCOCC(=O)Nc1sc2c(c1C(=O)OCC)CCCC2` the inhibition was 5.03% (inactive). `Cc1cccc(NC(=O)c2ccc3ccccc3n2)n1` was tested, and the inhibition was 16% (inactive). With `O=[N+]([O-])c1ccc2nc(-c3ccccn3)[nH]c2c1` the inhibition was 5.76% (inactive). `CC1=NNC(=O)C1CC(=O)N/N=C/c1ccncc1` (configuration not stated) was tested, and the inhibition was 2.75% (inactive). In the case of `COc1ccc(CCNC(=O)CCn2c(=O)oc3ccccc32)cc1OC`, the inhibition is reported as 7.51% (inactive). In the case of `CC(NC(=S)Nc1ccc(OC(F)F)cc1)c1ccc(F)cc1` (configuration not stated), the inhibition is reported as 10.5% (inactive). For `CCc1ccc[n+](-c2nc([O-])sc2C=O)c1`, the inhibition was 9.94% (inactive). With `O=C(NNC(=S)NC1CC2CCC1C2)c1ccc(Cl)cc1` (configuration not stated) the inhibition was 7.4% (inactive). In the case of `CS(=O)(=O)c1ccc2nc(NC(=O)c3ccc(N4CCCC4=O)cc3)sc2c1`, the inhibition is reported as 1.85% (inactive). In the case of `O=C(O)C1=C[C@H](c2cccs2)C[C@H](OCCCCO)O1`, the inhibition is reported as 7.11% (inactive). With `CC1Cc2ccccc2N1S(=O)(=O)c1ccc(Cl)nc1` (configuration not stated) the inhibition was 1.69% (inactive). With `Cc1ccc(NC(=O)Nc2cc(-c3ccccc3)nn2C)cc1Cl` the inhibition was -1.26% (inactive). With `Cc1cc(N)n(-c2ccc(S(=O)(=O)N3CCCC3)cc2[N+](=O)[O-])n1` the inhibition was 3.82% (inactive). For `O=[N+]([O-])c1cc([N+](=O)[O-])c2cccnc2c1O`, the inhibition was 3.18% (inactive). For `CCC1SC(CC)C(=O)N(CC(=O)NC2CCCCC2)C1=O` (configuration not stated), the inhibition was 101% (active). For `COc1cccc(Nc2nnc(SCC(=O)N3CC(=O)Nc4ccccc43)s2)c1`, the inhibition was 5.5% (inactive). In the case of `COc1ccc(SCCN2CCN(CC(C)C)CCC2=O)cc1`, the inhibition is reported as 7.64% (inactive). For `Oc1[nH]c2ccc(Br)cc2c1N=Nc1nn[nH]n1`, the inhibition was 12.3% (inactive). `CN(C)S(=O)(=O)c1ccc(NC(=O)COC(=O)Cn2[nH]c(=O)c3ccccc3c2=O)cc1` was tested, and the inhibition was -3.32% (inactive). In the case of `CN=C1C=C/C(=N/N=c2\ccn(O)cc2C)C=C1C`, the inhibition is reported as 12.1% (inactive). `CC1(C)CC(=O)C=C(Nc2ccccc2)C1` was tested, and the inhibition was 6.92% (inactive). For `CCCc1ccc(C(=O)[C@@H]2[C@@H](C(C)=O)N3c4ccc(F)cc4C=C[C@@H]3[C@@]23C(=O)Nc2ccccc23)cc1`, the inhibition was 8.48% (inactive). In the case of `O=C(NC1CC1)C1=C[C@H](c2c[nH]c3ccccc23)C[C@H](OCc2ccc(CO)cc2)O1`, the inhibition is reported as 1.62% (inactive). In the case of `CN(C)c1ccnc2sc3c(=O)n(Cc4ccccc4)cnc3c12`, the inhibition is reported as 2.78% (inactive). `CC(=O)c1ccc(NC(=O)C2CC(=O)Nc3nc4ccccc4n32)cc1` (configuration not stated) was tested, and the inhibition was 8.34% (inactive). With `COC(=O)CSc1ncnc2c1cnn2-c1ccc(C)cc1C` the inhibition was 5.55% (inactive). For `COc1ccccc1C1CCN(C(=S)Nc2ccc(Br)cc2)CC1`, the inhibition was 3.05% (inactive). For `COC(=O)c1ccc(Oc2nc(NC(C)C)nc(SC)n2)cc1`, the inhibition was 44% (active). In the case of `CCOC(=O)NNc1cc(C(F)(F)F)ccn1`, the inhibition is reported as 9.46% (inactive). `COC(C[C@@H](O)[C@H](C)[C@H](O)COCc1ccccc1)OC` was tested, and the inhibition was 4.52% (inactive). `O=C(NCc1ccc2c(c1)OCO2)c1sccc1Br` was tested, and the inhibition was 8.69% (inactive). With `CN(C)/C=C1/C(=O)Nc2ccccc21` the inhibition was 8.66% (inactive).
